Compound activity: PubChem, National Center for Advancing Translational Sciences (NCATS)
ERK AVP block = inhibitors of vasopressin-stimulated ERK signaling pathway | HEK293-V1b, vasopressin-stimulated pERK AlphaScreen | Potency, µM (highest dose often 57.5 µM), hits mostly inhibitors | hit rate 0.99% among 72,000; also: nearly all actives have a fitted effect of over 55% in size
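qHTS, compounds titrated on V1b-expressing HEK293 cells. Preincubation 30 min at 37C, vasopressin 25 nM for 5 min, lysis 10 min, bead incubation 5 hr at room temperature.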
GFP derepression = epigenetic GFP locus derepression in mouse cells; hit rate 0.09% among 68,000; mouse C127i GFP locus derepression, cytometry, 30 h; Potency, µM (series often up to 46.1 µM)
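Murine C127i mammary cells carrying a silenced, stably integrated CMV-driven GFP reporter were treated with compound for 30 hours at 37 C. After PBS washes, GFP-positive cells were counted by laser-scanning microplate cytometry.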
CRE Fsk mod = CRE-bla signaling modulation under forskolin stimulation. CHO CRE-bla reporter (cAMP response element driving beta-lactamase), forskolin EC10, beta-lactamase ratio. Potency, µM (highest dose often 38.2 µM), actives largely listed as activators. hit rate 2.5% among 71,000. AID 662; active = well fitted activation curve with a large enough effect in the signal ratio, with a control signal flat, not every such curve was filed as active; inconclusive = small, poorly fitted or top-dose-only effect, or effect the other way, or a change in a side signal; the % refers to the signal ratio
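Forskolin analogue NKH 477 at EC10 stimulated CRE-driven beta-lactamase in CHO cells alongside compound dilution series. Beta-lactamase was measured with CCF4, excitation 405 nm, emission ratio 460/530 nm.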
IkB sig inh = IkB pathway inhibition in ABC-DLBCL cells. ABC-DLBCL IkBa-CBG/CBR dual luciferase ratio, 4 h; response scale: scaled: untreated 0%, proteasome inhibitor 100%. Potency, µM (series often up to 57.1 µM). hit rate 0.04% among 110,000. AID 445; active = well fitted curve in the direction sought with a large enough effect in the signal ratio, not every such curve was filed as active; inconclusive = small, poorly fitted or top-dose-only effect, or a change in a side signal; the % refers to the signal ratio;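 also: the direction sought is a rising ratio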
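Curves were fitted separately to fusion (green), unfused (red) and ratio luminescence, then classed by r2, magnitude and activity. Cells: OCI-Ly3, 4 h compound plus doxycycline at 37C; 10 uM MG-132 defined full response.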
HBB splice mod = alters splicing of the hemoglobin beta chain; HBB splicing reporter cell assay, activation; EGFP reporter with mutant IVS2-654 intron; response scale: normalised to 500 nM splice-correcting PNA; Potency, µM (highest dose often 46.1 µM), usual class: activators; hit rate 0.06% among 65,000
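Compounds were applied for 2 days to HeLa EGFP-654 cells, 500/well in Optimem with 2% FCS. The reporter's EGFP is disrupted by mis-splicing of beta-globin intron IVS2-654. Readout: summed well GFP fluorescence from 488 nm laser scanning; reference was 500 nM antisense […] 654 PNA.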
Each line names hits and unclear results; the compound was inactive in the other large screens. This excerpt belongs to a sample that is enriched for hits. Unless noted, calls follow the shape of the dose curve; as a rule, active = well fitted curve in the direction sought with a large enough effect; inconclusive = small, poorly fitted or top-dose-only effect, or another doubt; inactive = no such curve, though single readings can be large; an effect the other way counts as inactive or inconclusive.

CC1CCN(CCCNC(=O)c2cc(Sc3ccc(F)cc3)nc3ccccc23)CC1	none (no result: ERK AVP block, GFP derepression, CRE Fsk mod, HBB splice mod)
COc1ccc(-n2c(=O)c(-c3cccs3)nc3cnc(Oc4ccccc4)nc32)cc1	CRE Fsk mod inconclusive
COc1ccccc1N=c1oc2cc(O)ccc2cc1C(N)=O	CRE Fsk mod inconclusive, IkB sig inh inconclusive
c1ccc(-c2nnc(SCc3cn4ccsc4n3)o2)cc1	CRE Fsk mod 10µM
CC(C)(C)OC(=O)N1CCC(c2nnc(SCc3ccccc3F)o2)CC1	none (no result: ERK AVP block, GFP derepression, CRE Fsk mod, HBB splice mod)
c1cncc(Nc2nc(-c3cccnc3)cs2)c1	ERK AVP block inconclusive, CRE Fsk mod inconclusive
COc1cc(C(=O)O[C@@H]2CC(C)=CC[C@@]3(C)CC[C@](O)(C(C)C)[C@H]23)ccc1O	CRE Fsk mod inconclusive (no result: ERK AVP block, HBB splice mod)
Cc1cccc(NC(=O)CSc2cn(CC(=O)N3CCCC3)c3ccccc23)c1C	none (no result: ERK AVP block, GFP derepression, CRE Fsk mod, HBB splice mod)
COc1cc(NC(=O)c2ccco2)c(OC)cc1NC(=O)c1cc(OC)c(OC)c(OC)c1	CRE Fsk mod 4µM, IkB sig inh inconclusive (no result: HBB splice mod)
COc1ccc(C2C(C(=O)NCc3ccccn3)c3cc(OC)c(OC)cc3C(=O)N2C)cc1 (configuration not stated)	none
CC(C)(C)c1csc(NC(=O)c2cccs2)n1	ERK AVP block inconclusive, IkB sig inh inconclusive
Cc1ccc2nc(-c3ccc(N)cc3)sc2c1S(=O)(=O)O	CRE Fsk mod inconclusive (no result: GFP derepression)
CCCCCCNc1cc2n(c(=O)n1)CCc1cc(OC)c(OC)cc1-2	ERK AVP block inconclusive, CRE Fsk mod 2µM
C[C@@H](/C=C\c1cccc(Oc2ccc(F)cc2)c1)N(O)C(N)=O	ERK AVP block inconclusive, CRE Fsk mod inconclusive, IkB sig inh inconclusive
COC(=O)c1ccccc1NC(=O)CSc1nc2c(c(=O)n(C)c(=O)n2C)n1C	none
COc1ccc(-c2nc(C#N)c(N3CCCCCC3)o2)cc1	ERK AVP block inconclusive, CRE Fsk mod inconclusive
CCCCc1ccc(NC(=O)CSc2nnc3[nH]c(=O)cc(C)n23)cc1	none (no result: ERK AVP block, GFP derepression, CRE Fsk mod, HBB splice mod)
CCS(=O)(=O)N1CCc2cc(C(=O)N3CCN(c4ccccc4)CC3)ccc21	none (no result: ERK AVP block, GFP derepression, CRE Fsk mod, HBB splice mod)
COc1ccc(C2C3=C(Nc4ncnn42)c2ccccc2CCC3)cc1 (configuration not stated)	none
CN(C)CCCn1cc(C2=C(c3c[nH]c4ccccc34)C(=O)NC2=O)c2ccccc21	ERK AVP block 0.794µM, CRE Fsk mod inconclusive, IkB sig inh inconclusive (no result: HBB splice mod)
Oc1ccc(Nc2nc(NCC3CCCO3)c3ccccc3n2)cc1 (configuration not stated)	ERK AVP block 13µM
O=Nc1c(-c2c(O)[nH]c3ccccc23)[nH]c2ccccc12	ERK AVP block 10µM, CRE Fsk mod inconclusive, IkB sig inh inconclusive
CCOC(=O)C1CCN(C(=O)c2ccc3c(c2)sc2nc(-c4ccccc4)cn23)CC1	none (no result: ERK AVP block, GFP derepression, CRE Fsk mod, HBB splice mod)
COC(=O)C1=C(C)Nc2nc(-c3ccccc3)nn2C1c1ccc(C)o1 (configuration not stated)	CRE Fsk mod 12.6µM, IkB sig inh inconclusive
CC(=O)OCC(=O)[C@@]1(O)CCC2C3CC[C@H]4CC(O)CC[C@@]4(C)C3C(=O)C[C@]21C (some centres not stated)	none (no result: GFP derepression, CRE Fsk mod, IkB sig inh, HBB splice mod)
CC(=O)N1CCN(c2ccc(Nc3ncnc4c3oc3ccccc34)cc2)CC1	ERK AVP block 20µM, IkB sig inh inconclusive
CCCn1c(=O)c2sccc2n2c(CCCC(=O)N3CCN(c4cccc(Cl)c4)CC3)nnc12	none (no result: ERK AVP block, GFP derepression, CRE Fsk mod, HBB splice mod)
CC1=C(C(=O)OCc2ccccc2)C(c2ccc([N+](=O)[O-])cc2)NC(=O)N1CCCCCC(=O)O (configuration not stated)	CRE Fsk mod 10µM (no result: GFP derepression, IkB sig inh)
NC(=O)CSc1nc2scc(-c3ccco3)c2c(=O)n1-c1ccccc1	ERK AVP block inconclusive, CRE Fsk mod inconclusive
COc1ccc(C(=O)c2c(N)c(C(=O)Nc3ccccc3Cl)c3ccccn23)cc1	none (no result: ERK AVP block, GFP derepression, CRE Fsk mod, HBB splice mod)
CCOC(=O)c1ccccc1NC(=O)CSc1ccc(-c2sc(C)nc2C)nn1	none (no result: ERK AVP block, GFP derepression, CRE Fsk mod, HBB splice mod)
O=c1c(CCc2ccccc2)nc2cnc(Oc3ccccc3)nc2n1C[C@H]1CCCO1	CRE Fsk mod 13µM
Cc1cc2c(cc(C(=O)OCC(=O)NCc3cccs3)n2C(C)C)o1	CRE Fsk mod 10µM, IkB sig inh inconclusive
Cc1ccc(S(=O)(=O)NCC2CCC(C(=O)NCCc3ccc(Cl)cc3)CC2)cc1 (configuration not stated)	none (no result: ERK AVP block, GFP derepression, CRE Fsk mod, HBB splice mod)
CC(=O)Nc1cccc(Cn2cccn2)c1	none
CCC(C)NC(=O)c1c(N)n(/N=C/c2cccnc2)c2nc3ccccc3nc12 (configuration not stated)	CRE Fsk mod 0.631µM, IkB sig inh inconclusive
NC(CCC(=O)NC(CCSC(CC(=O)O)C(=O)O)C(=O)NCC(=O)O)C(=O)O (configuration not stated)	none (no result: GFP derepression, CRE Fsk mod, IkB sig inh, HBB splice mod)
CCNc1ncc2nc(-c3cc(F)cc(F)c3)c(=O)n(CCC#N)c2n1	CRE Fsk mod inconclusive, HBB splice mod inconclusive
CCOc1ccccc1NC(=O)Cn1cnc2c(nnn2-c2cccc(OC)c2)c1=O	CRE Fsk mod 13µM (no result: ERK AVP block, GFP derepression)
O=C(CSc1nccn1Cc1ccc(F)cc1)Nc1ccc2c(c1)OCCO2	none (no result: ERK AVP block, GFP derepression, CRE Fsk mod, HBB splice mod)
Cc1ccc(-c2nn(C)c(=O)c3ccccc23)cc1S(=O)(=O)NCCO	ERK AVP block inconclusive, CRE Fsk mod 10µM
Cc1ccc(-c2nn(C)c(=O)c3ccccc23)cc1S(=O)(=O)N1CCOCC1	ERK AVP block inconclusive, CRE Fsk mod 3.2µM
C=CCn1c(SCc2c(C)noc2C)nc2sc3c(c2c1=O)CCCCC3	CRE Fsk mod 2.5µM
N#Cc1c(-c2ccco2)cc(C2CC2)nc1N	none (no result: ERK AVP block, CRE Fsk mod, IkB sig inh, HBB splice mod)
Cc1ccccc1-n1nc2c(c1NC(=O)c1cc3ccccc3oc1=O)CS(=O)(=O)C2	CRE Fsk mod 1.6µM
COCCCn1c(=N)c(C(=O)NCC2CCCO2)cc2c(=O)n3ccccc3nc21 (configuration not stated)	CRE Fsk mod 16µM
Cn1cccc1Cc1nnc(SCC(=O)Nc2ccc3c(c2)OCCO3)n1CCc1ccccc1	ERK AVP block inconclusive
CCc1nc(Nc2ccc(N3CCN(C(C)=O)CC3)cc2)c2oc3ccccc3c2n1	ERK AVP block 31.6µM, CRE Fsk mod 1.26µM, IkB sig inh inconclusive
CCn1c2ccccc2c2nc3cc(S(=O)(=O)N4CCOCC4)ccc3nc21	CRE Fsk mod 2µM, IkB sig inh inconclusive
CCC(O)CNc1nc(-n2nc(C)cc2C)nc2sc3c(c12)CCCC3 (configuration not stated)	CRE Fsk mod 0.79µM
COc1ccc2c(C)c(CCC(=O)NCc3ccccc3OC)c(=O)oc2c1	none (no result: ERK AVP block, GFP derepression, CRE Fsk mod, HBB splice mod)
CCCCn1c(NC(=O)c2ccccc2)c(C#N)c2nc3ccccc3nc21	ERK AVP block inconclusive, CRE Fsk mod 10µM, IkB sig inh inconclusive, HBB splice mod inconclusive
COc1ccc(C(=O)Nc2cc(-c3nn4c(C)nnc4s3)ccc2C)cc1	CRE Fsk mod inconclusive (no result: ERK AVP block, GFP derepression)
CCc1ccc(N2C(=O)c3sc4nnc(C)c(=O)n4c3C2=O)cc1	GFP derepression 10µM
COCCN(CCOC)c1ncnc2c1cnn2-c1ccc(Cl)cc1	CRE Fsk mod 10µM
Cc1nc(N)sc1-c1csc(Nc2ccccc2)n1	none
COc1cc2cc(C(=O)Nc3ccccc3)c(N)nc2cc1OC	CRE Fsk mod 3.2µM, IkB sig inh inconclusive
Cc1cccc(NC(=O)C2CCN(S(=O)(=O)c3cccc4cccnc34)CC2)n1	ERK AVP block 10µM, IkB sig inh inconclusive
O=C(Nc1cccc(-c2cn3ccsc3n2)c1)c1ccccc1	ERK AVP block inconclusive, IkB sig inh inconclusive
